Results on 29 compounds are retold here after PubChem BioAssay (Tox21).

A short description of assay [1]: qHTS assay to identify small molecule antagonists of the estrogen related receptor (ERR) signaling pathway from Tox21 library - cell viability counter screen (AID 1224834). Also: nearly all actives have a fitted effect of over 30% in size. Also: potency is read from the fitted curve at half-maximal effect. In outline:
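ERR cells, 2,000/well; 6 h settle at 37 C/5% CO2; pin-tool compound transfer in DMSO; 17.5 h at 37 C; CellTiter-Fluor, 30 min; fluorescence intensity.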
(qHTS replaces the single test concentration by a dilution series.)

Assay [2] deals with Nuclear receptor subfamily 1 group I member 3 (Homo sapiens) (UniProt Q14994). The assay is described as follows: qHTS assay to identify small molecule antagonists of the constitutive androstane receptor (CAR) signaling pathway (AID 1224838).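 Also: HepG2 cells stably expressing hCAR with CYP2B6 luciferase reporter stimulated by CITCO; nearly all actives have a fitted effect of over 40% in size.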 The essentials:
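Antagonist mode used CITCO at a final 50 nM to activate CAR in human hepatoma HepG2 cells carrying stable hCAR and a 2.2 kb CYP2B6 promoter-luciferase construct. Compounds were tested at 15 concentrations over 24 h, with luminescence as the end point.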

The target is the same in assay [3]. In words: qHTS assay to identify small molecule agonists of the constitutive androstane receptor (CAR) signaling pathway (AID 1224839). Also: nearly all actives have a fitted effect of over 15% in size. Also: potency is read from the fitted curve at half-maximal effect. In outline:
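Cells were plated and incubated 4 hrs, then dosed with compounds at 15 concentrations. PK11195 was added to 0.75 uM final. After 24 hrs at 37 C, luciferase luminescence was measured.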

Assay [4] can be described thus: qHTS assay to identify small molecule agonists of the constitutive androstane receptor (CAR) signaling pathway - cell viability counter screen (AID 1224836). Also: series mostly up to about 92 µM; nearly all actives have a fitted effect of over 45% in size. The essentials: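 Cells were seeded and incubated 4 hrs. Compounds were added across 15 concentrations together with PK11195 at 0.75 uM final. Plates were incubated 23 hrs at 37 C. CellTiter-Fluor was added and fluorescence measured.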

The nature of assay [5]: qHTS assay to identify small molecule antagonists of the constitutive androstane receptor (CAR) signaling pathway - cell viability counter screen (AID 1224837). Also: nearly all actives have a fitted effect of over 45% in size. Also: potency is read from the fitted curve at half-maximal effect. In outline: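 Viability was measured with CellTiter-Fluor in a HepG2 line carrying stably transfected hCAR and a CYP2B6-2.2kb construct. Cells were exposed for 23 hr at 37 C to 15 compound concentrations with 50 nM CITCO as agonist.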

Assay [6] can be described thus: qHTS assay to identify small molecule antagonists of the estrogen related receptor signaling pathway with the pleiotropic PPARgamma coactivator (PGC) from Tox21 10K library - cell viability counter screen (AID 1224840; active = well fitted cell-killing curve with a large enough effect in the repeat runs, not every such curve was filed as active; also: nearly all actives have a fitted effect of over 40% in size). In outline: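 Multiplexed viability counter screen in the PGC/ERR cell line: cells treated with DMSO-dissolved compounds for 17.5 hours at 37 C, then viability measured as CellTiter-Fluor fluorescence.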

The nature of assay [7]: qHTS assay to identify small molecule antagonists of the estrogen related receptor signaling pathway with the pleiotropic PPARgamma coactivator (PGC) from Tox21 10K library (AID 1224841; call rule not given here; also: actives are mostly falling curves and most rising ones were filed inactive; nearly all actives have a fitted effect of over 50% in size; also: potency is read from the fitted curve at half-maximal effect). The essentials:
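Steps: plate 2,000 PGC/ERR cells per well; incubate 6 h at 37 C with 5% CO2; transfer compounds from DMSO stocks by pin tool; incubate 18 h at 37 C; add One-Glo; measure luminescence 30 min later.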

The nature of assay [8]: qHTS assay to identify small molecule agonists of the estrogen related receptor signaling pathway with the pleiotropic PPARgamma coactivator (PGC) from Tox21 10K library (AID 1224842). Also: nearly all actives have a fitted effect of over 15% in size. Also: potency is read from the fitted curve at half-maximal effect. The essentials:
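PGC/ERR reporter cell line, 2,000 cells per well, incubated 6 h at 37 C before 23 nL compound in DMSO was added. After 18 h at 37 C, One-Glo luminescence read following 30 min at room temperature.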

Assay [9] deals with Luciferin 4-monooxygenase (Photinus pyralis) (UniProt P08659). The assay is described as follows: qHTS assay to identify small molecule inhibitors of firefly luciferase (AID 1224835). Also: nearly all actives have a fitted effect of over 25% in size. Also: potency is read from the fitted curve at half-maximal effect. The essentials:
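Biochemical qHTS: compounds run as interplate titrations against purified firefly enzyme, with D-luciferin and ATP each at its KM concentration. Light output recorded by CCD imaging.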

Records with an inconclusive call do not appear. Unmarked numbers belong to inactive results. Calls of active or inactive are those of the source. Unless noted, calls follow the shape of the dose curve; as a rule, active = well fitted curve in the direction sought with a large enough effect in the repeat runs; inconclusive = weak or mixed curves; inactive = no such curve, though single readings can be large; an effect the other way counts as inactive or inconclusive.

Sequence of Luciferin 4-monooxygenase (Photinus pyralis) (P08659 whole entry, looked up): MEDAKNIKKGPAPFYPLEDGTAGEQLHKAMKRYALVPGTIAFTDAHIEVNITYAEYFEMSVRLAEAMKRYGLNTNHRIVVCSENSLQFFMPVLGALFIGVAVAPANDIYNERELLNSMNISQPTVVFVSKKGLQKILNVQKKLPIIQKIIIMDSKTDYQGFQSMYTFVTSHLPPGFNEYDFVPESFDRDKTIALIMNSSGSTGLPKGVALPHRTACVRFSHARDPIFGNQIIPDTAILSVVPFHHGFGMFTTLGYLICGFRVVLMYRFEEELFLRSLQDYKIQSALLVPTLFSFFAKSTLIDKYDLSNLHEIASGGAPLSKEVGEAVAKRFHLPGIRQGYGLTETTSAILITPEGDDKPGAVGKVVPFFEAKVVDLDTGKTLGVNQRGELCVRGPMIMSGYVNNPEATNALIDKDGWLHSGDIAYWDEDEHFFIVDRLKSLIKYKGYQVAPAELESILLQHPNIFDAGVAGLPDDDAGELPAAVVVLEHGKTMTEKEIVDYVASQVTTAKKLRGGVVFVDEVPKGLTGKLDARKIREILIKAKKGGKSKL
Sequence of Nuclear receptor subfamily 1 group I member 3 (Homo sapiens) (Q14994 whole entry, looked up): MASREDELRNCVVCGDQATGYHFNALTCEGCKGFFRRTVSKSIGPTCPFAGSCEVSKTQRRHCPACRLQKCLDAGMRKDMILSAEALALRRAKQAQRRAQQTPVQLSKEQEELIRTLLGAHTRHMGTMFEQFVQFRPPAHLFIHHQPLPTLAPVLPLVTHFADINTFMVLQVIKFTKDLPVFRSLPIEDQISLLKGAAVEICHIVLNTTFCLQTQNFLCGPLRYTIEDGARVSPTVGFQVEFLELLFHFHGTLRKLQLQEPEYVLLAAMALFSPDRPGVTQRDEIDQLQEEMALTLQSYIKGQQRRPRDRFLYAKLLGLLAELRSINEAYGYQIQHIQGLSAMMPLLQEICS

With `Cc1ccc(NC(=O)c2ccc(CN3CCN(C)CC3)cc2)cc1Nc1nccc(-c2cccnc2)n1`, the Potency was 23.7 µM (active) in [1] and 13.3 µM (active) in assay [3]. The Potency entry in assay [2] was “inactive”.

Take `Cc1cc(SC2=C(O)C[C@@](CCc3ccc(N)cc3)(C(C)C)OC2=O)c(C(C)(C)C)cc1CO`: the Potency result in assay [1], in assay [4], in assay [5], in [6], in assay [7] and in assay [8] was “inactive” throughout.

Consider `CCOc1cc(OCC)c(C(C)=O)cc1OCC`, for which the Potency was 30.1 µM (active) in assay [1], 26.8 µM (active) in assay [5] and 23.9 µM (active) in assay [3]. The Potency entry in assay [2], in assay [7] and in assay [8] was “inactive” in each case.

As for `Nc1ccccc1Nc1ccccc1`, the Potency entry in assay [4] and in assay [2] was “inactive” each time. Besides, the Potency in assay [3] is 54.6 µM (active).

`C=CC(=O)OCCCCCCCCCC`: the Potency result in [1], in assay [4], in assay [2], in assay [3], in [6] and in [7] was “inactive” each time. Besides, in assay [8], the Potency entry was “inactive”.

Consider `CCCC(=O)OCc1ccccc1`, for which the Potency entry in assay [1], in assay [5], in assay [7] and in assay [8] was “inactive” each time.

Regarding `CC(C)C/C=C(\C=O)c1ccccc1`, the Potency entry in assay [9], in assay [4], in assay [5], in [2], in assay [3] and in assay [6] was “inactive” in each case. The Potency entry in assay [7] and in assay [8] was “inactive” in each case.

Regarding `CNc1ccccc1`, the Potency result in assay [1], in [4], in assay [5], in [6], in [7] and in assay [8] was “inactive” each time.

Take `O=C1c2ccccc2C(=O)C1c1ccc2ccccc2n1`: the figures for the Potency in [9] and in assay [3] were 0.111 µM (active) and 6.05 µM (active), respectively. Further, the Potency result in [4], in assay [2] and in [6] was “inactive” in each case.

For the compound `Oc1ccc(CCNCCCCCCNCCc2ccccc2)cc1O`, the Potency result in assay [4], in assay [2], in [3], in assay [6], in assay [7] and in assay [8] was “inactive” throughout.

In the case of `O=C1c2ccccc2C(=O)c2c1ccc(O)c2O`, the Potency in assay [9] was 34.7 µM (active). For the same compound, the Potency result in assay [2], in [3] and in [6] was “inactive” in each case.

For `COc1ccc(/C=C/c2cc(OC)cc(=O)o2)cc1`, the Potency in [9] is 5.15 µM (active); in assay [3], 6.26 µM (active); in assay [8], 7.88 µM (active). The Potency entry in assay [4], in assay [5], in [2] and in assay [6] was “inactive” throughout.

Take `O=Cc1ccc([N+](=O)[O-])cc1`: the Potency entry in assay [1], in [5], in assay [2], in assay [6] and in assay [7] was “inactive” in each case. For the same compound, the Potency in assay [3] is 61.5 µM (active).

With `Cc1nc(C)c(C)nc1C`, the Potency entry in [1], in [4], in [2], in assay [3], in [6] and in assay [7] was “inactive” in each case. Besides, the Potency result in [8] is “inactive”.

For the compound `Nc1cccc2c(=O)[nH][nH]c(=O)c12`, the Potency entry in [9], in assay [2], in assay [3], in assay [6] and in assay [8] was “inactive” each time. Also, the Potency in assay [7] is 61.4 µM (active).

Consider `CC(C)CC(C)(C)C`, for which the Potency entry in [9], in [4], in assay [5], in assay [2], in [6] and in assay [8] was “inactive” each time. In addition, the Potency in [3] was 63.4 µM (active).

On to `COC(=O)Cc1cccc2ccccc12`, for which the Potency entry in [9], in assay [4], in assay [5], in [2] and in assay [6] was “inactive” throughout. Also, the Potency in [3] was 34.4 µM (active).

Take `CCCc1ccc(OC)cc1`: the Potency result in assay [1], in assay [4], in [5] and in assay [6] was “inactive” throughout.

Consider `CCOC(=O)CC(O)(CC(=O)OCC)C(=O)OCC`, for which the Potency result in assay [1], in assay [4], in assay [2] and in assay [6] was “inactive” each time.

Take `O=c1[nH]nc(-c2ccc([N+](=O)[O-])o2)o1`: the Potency entry in assay [9], in assay [2] and in assay [8] was “inactive” throughout.

As to `Sc1nc(S)nc(S)n1`, the Potency entry in assay [1], in [4], in assay [5], in assay [6], in assay [7] and in assay [8] was “inactive” throughout.

In the case of `CCCCCCCCC(=O)OCC(C)OC(=O)CCCCCCCC` (configuration not stated), the Potency result in assay [1], in [4], in [2], in assay [3] and in assay [6] was “inactive” in each case.

As to `CCn1nc(Cc2ccccc2)cc1C1CCN(C[C@H]2C[C@H](N(C)[C@@H](C(=O)O)C(C)C)C[C@@H]2c2cccc(F)c2)CC1`, the Potency entry in assay [9], in assay [4], in assay [2], in assay [3], in assay [6] and in assay [7] was “inactive” each time. The Potency entry in assay [8] was “inactive”.

For the compound `O=Cc1ccc(Cl)c([N+](=O)[O-])c1`, the Potency result in assay [9], in [4], in assay [5], in assay [2], in [3] and in assay [8] was “inactive” in each case.

In the case of `CCCC1CCCC(=O)O1` (configuration not stated), the Potency entry in [1], in assay [4], in [2], in assay [3] and in assay [6] was “inactive” in each case.

With `COC(=O)C(C)(C)C`, the Potency result in assay [9], in assay [4], in [5], in [2], in [3] and in assay [6] was “inactive” throughout. Besides, the Potency entry in assay [7] and in [8] was “inactive” in each case.

Regarding `COC(=O)/C=C/C(C)=C\C=C\C(C)=C\C=C\C=C(C)\C=C\C=C(C)\C=C\C(=O)O`, the Potency result in [4], in assay [5], in assay [2], in assay [6], in [7] and in assay [8] was “inactive” in each case.

Turning to `CCC[Si](OC)(OC)OC`, the Potency result in assay [1], in assay [4], in [5], in assay [6], in assay [7] and in assay [8] was “inactive” each time.

Regarding `O=C(O)c1ccc2cc(O)ccc2c1`, the Potency entry in assay [1], in assay [5], in [2], in assay [3] and in assay [6] was “inactive” each time.
